# Test results from PubChem BioAssay.
# “And” between values parts separate entries of the source, which are not always exact repeats. Identical values can stand only once. The source made the active and inactive calls. Unless noted, how the calls were made is not given here.
# Columns and labels:
# [1] = test system: Wnt5a (protein binding on small-molecule microarray); assay: Wnt5a binders on small-molecule microarray, primary screen, biophysical, 635/667 nm fluorescence (AID 1142); conditions: 635 nm fluorescence, higher = more signal;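 further: fluorescence read at 667 nm with signal to noise per printed feature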
# [2] = cell viability in Huh7 cells, primary screen, cytotoxicity control for HCV replication inhibitor project, CellTiter-Glo luminescence, basal, 48 h (AID 1143); conditions: Huh7 HCV replicon, CellTiter-Glo luminescence, 48 h, higher = more signal, called active from +8 up or from −8 down unless noted;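 further: Huh7 hepatoma cells carrying a hepatitis C replication reporter with no stimulus; test concentration not given here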
# [3] = P. aeruginosa biofilm formation inhibitors, primary screen, PAO1 strain, BacTiter-Glo luminescence, LB-PBS (AID 1144); conditions: 12 h, higher = more signal
# [4] = CREB reporter modulators without forskolin, primary screen, cell-based, PC12, CRE-LacZ reporter, unstimulated (AID 1145); conditions: no forskolin, luminescence, 4.5 h; higher = more signal, called active from +8 up or from −8 down unless noted
# [5] = CREB reporter modulators under forskolin, primary screen, cell-based, PC12, CRE-LacZ reporter, forskolin-stimulated (AID 1146); conditions: luminescence, 4.5 h; higher = more signal, called active from +8 up or from −8 down unless noted;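 further: PC12 cells with 6xCRE LacZ reporter stimulated by forskolin 10 µM; beta-galactosidase reporter signal reflecting CREB driven transcription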
# [6] = target: Streptavidin (Streptomyces avidinii) (UniProt P22629); assay: streptavidin binders on small-molecule microarray, primary screen, artefact control for SMM compound annotation, biophysical, 635/667 nm fluorescence (AID 1147); conditions: streptavidin binding, higher = more signal;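 further: signal reflects streptavidin binding to arrayed compounds as a control protein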
# Sequence of Streptavidin (Streptomyces avidinii) (P22629 whole entry, looked up): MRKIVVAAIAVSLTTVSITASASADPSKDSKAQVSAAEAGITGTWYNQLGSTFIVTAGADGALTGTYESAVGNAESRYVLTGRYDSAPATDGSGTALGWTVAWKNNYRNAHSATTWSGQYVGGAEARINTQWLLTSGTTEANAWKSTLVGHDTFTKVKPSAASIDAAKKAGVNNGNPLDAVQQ
# [7] = small-molecule binders of probe aInhba, primary screen, biochemical, small-molecule microarray, 635/667 nm fluorescence (AID 1148); conditions: higher = more signal; small-molecule microarray, probe aInhba, fluorescence unless noted;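 further: score merges 667nm spot fluorescence with signal-to-noise for antibody binding to printed compounds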
# Torsin-1A (Homo sapiens) [8] = target: Torsin-1A (Homo sapiens) (UniProt O14656); assay: torsin A binders from cell lysate, primary screen, small-molecule microarray, wild-type, 635/667 nm (AID 1149); conditions: COS7 hTOR1A-WT lysate, 635 nm fluorescence, higher = more signal
# Sequence of Torsin-1A (Homo sapiens) (O14656 whole entry, looked up): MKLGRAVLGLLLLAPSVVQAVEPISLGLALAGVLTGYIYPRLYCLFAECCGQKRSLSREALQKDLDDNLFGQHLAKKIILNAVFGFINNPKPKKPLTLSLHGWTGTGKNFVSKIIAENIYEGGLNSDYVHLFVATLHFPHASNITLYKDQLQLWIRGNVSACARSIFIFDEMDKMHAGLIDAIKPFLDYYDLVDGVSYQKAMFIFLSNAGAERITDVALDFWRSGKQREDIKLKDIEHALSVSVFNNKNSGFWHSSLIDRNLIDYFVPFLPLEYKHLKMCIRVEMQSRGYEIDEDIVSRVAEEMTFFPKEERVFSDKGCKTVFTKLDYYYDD
# Torsin-1A (Homo sapiens) [9] = target: Torsin-1A (Homo sapiens) (UniProt O14656); assay: small-molecule binders of mutant TOR1A in lysate, primary screen, cell lysate, small-molecule microarray, COS7 lysate, 635/667 nm fluorescence (AID 1150); conditions: COS7 hTOR1A mutant lysate, 635 nm fluorescence, higher = more signal;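 further: score pools 667 nm emission and signal to noise measuring lysate protein binding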
# [10] = test system: Sonic hedgehog protein (Shh); assay: small-molecule binders of Shh protein, primary screen, biochemical, small-molecule microarray, 635/667 nm fluorescence (AID 1151); conditions: small-molecule microarray binding, 635 nm fluorescence; higher = more signal;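 further: Shh protein binding to compounds spotted on small-molecule microarray slides; score combines spot fluorescence intensity with signal-to-noise across triplicate slides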
# [11] = E. coli DRC41 culture turbidity changes, primary screen, E. coli filamentation inducer project, strain DRC41, OD650, 48 h (AID 1152);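 further: E. coli MC1000 strain DRC41 lacking acrAB efflux pump and sulA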; conditions: E. coli DRC41 (acrAB sulA); higher = more signal, called active from +8 up or from −8 down unless noted
# [12] = small-molecule binders of probe aLefty1, primary screen, biochemical, small-molecule microarray, 635/667 nm fluorescence (AID 1153); conditions: higher = more signal; small-molecule microarray, probe aLefty1, fluorescence unless noted;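 further: score merges spot fluorescence with signal-to-noise ratio from the scanned slide images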
# [13] = PSAC antagonists in infected red cells, primary screen, cell-based, P. falciparum Indochina, OD700, 1 h (AID 1154); conditions: P. falciparum Indochina infected RBC osmotic lysis; higher = more signal, called active from +8 up or from −8 down unless noted
# [14] = PSAC antagonists in infected red cells, primary screen, cell-based, P. falciparum Indochina, OD700, 2 h (AID 1155);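 further: lysis reports solute entry through the parasite surface anion channel PSAC; channel blockers reduce lysis of infected cells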; conditions: P. falciparum Indochina infected erythrocytes, osmotic lysis OD700; higher = more signal, called active from +8 up or from −8 down unless noted
# [15] = osmotic lysis modulators in infected erythrocytes, primary screen, PSAC antagonist project, cell-based, P. falciparum Indochina, OD700, 3 h (AID 1156); conditions: higher = more signal, called active from +8 up or from −8 down unless noted
# [16] = PSAC antagonists in infected red cells, primary screen, cell-based, P. falciparum Indochina, OD700, 18 h (AID 1157); conditions: P. falciparum Indochina infected erythrocytes, osmotic lysis OD700, 18 h; higher = more signal, called active from +8 up or from −8 down unless noted
# [17] = modulators of S6 phosphorylation in cells, primary screen, cell-based, A549, cytoblot, luminescence, serum-stimulated (AID 1158); conditions: A549 phospho-S6 cytoblot, 5 h, higher = more signal;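 further: serum-stimulated A549 lung adenocarcinoma cells; signal is phosphorylated S6 detected by cytoblot immunostaining with HRP secondary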
# [18] = target: NADPH oxidase 2 (Homo sapiens) (UniProt P04839); assay: NOX2-dependent H2O2 signal modulators, primary screen, NOX inhibitor project, cell-based, HEK293-NOX2, PMA-stimulated, Amplex Red fluorescence (AID 1159); conditions: 45 min; higher = more signal, called active from +8 up or from −8 down unless noted; further: test concentration not given here
# Sequence of NADPH oxidase 2 (Homo sapiens) (P04839 whole entry, looked up): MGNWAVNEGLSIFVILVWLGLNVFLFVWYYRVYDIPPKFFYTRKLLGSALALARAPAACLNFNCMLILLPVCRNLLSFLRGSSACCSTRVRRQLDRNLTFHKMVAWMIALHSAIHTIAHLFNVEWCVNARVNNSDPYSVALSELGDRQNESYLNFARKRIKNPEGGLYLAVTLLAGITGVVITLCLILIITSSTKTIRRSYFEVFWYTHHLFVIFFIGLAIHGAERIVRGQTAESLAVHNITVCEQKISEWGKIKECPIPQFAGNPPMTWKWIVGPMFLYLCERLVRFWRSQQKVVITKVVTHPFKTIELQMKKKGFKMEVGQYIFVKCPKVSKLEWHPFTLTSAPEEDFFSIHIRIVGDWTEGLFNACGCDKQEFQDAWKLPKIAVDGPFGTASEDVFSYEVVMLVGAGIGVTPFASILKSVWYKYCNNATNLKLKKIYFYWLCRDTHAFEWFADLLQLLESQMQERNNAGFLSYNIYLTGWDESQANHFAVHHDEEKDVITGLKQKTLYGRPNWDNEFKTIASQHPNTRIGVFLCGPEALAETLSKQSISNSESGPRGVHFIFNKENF
# [19] = target: NADPH oxidase 4 (Homo sapiens) (UniProt Q9NPH5); assay: NOX4-dependent H2O2 signal modulators, primary screen, NOX inhibitor project, cell-based, HEK293-NOX4, tetracycline-induced, Amplex Red fluorescence (AID 1160); conditions: 45 min; higher = more signal, called active from +8 up or from −8 down unless noted
# Sequence of NADPH oxidase 4 (Homo sapiens) (Q9NPH5 whole entry, looked up): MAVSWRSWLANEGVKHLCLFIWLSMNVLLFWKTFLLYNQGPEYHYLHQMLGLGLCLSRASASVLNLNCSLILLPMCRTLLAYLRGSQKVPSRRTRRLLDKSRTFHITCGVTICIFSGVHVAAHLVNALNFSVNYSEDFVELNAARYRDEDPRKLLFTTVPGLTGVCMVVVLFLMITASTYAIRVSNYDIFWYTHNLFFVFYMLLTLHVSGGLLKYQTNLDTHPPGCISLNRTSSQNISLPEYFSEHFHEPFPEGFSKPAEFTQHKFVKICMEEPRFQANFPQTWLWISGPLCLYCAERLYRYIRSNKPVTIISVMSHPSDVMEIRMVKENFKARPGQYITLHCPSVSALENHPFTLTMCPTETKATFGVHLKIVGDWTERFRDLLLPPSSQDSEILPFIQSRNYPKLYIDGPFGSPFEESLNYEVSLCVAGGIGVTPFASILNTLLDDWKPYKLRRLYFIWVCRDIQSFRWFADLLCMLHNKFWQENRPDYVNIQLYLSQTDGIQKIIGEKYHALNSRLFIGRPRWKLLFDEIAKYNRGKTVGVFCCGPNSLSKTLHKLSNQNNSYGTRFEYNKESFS
# [20] = target: NADPH oxidase 5 (Homo sapiens) (UniProt Q96PH1); assay: NOX5-dependent H2O2 signal modulators, primary screen, NOX inhibitor project, cell-based, HEK293-NOX5, Amplex Red fluorescence (AID 1161); conditions: HEK293-NOX5, ionomycin, 45 min, higher = more signal
# Sequence of NADPH oxidase 5 (Homo sapiens) (Q96PH1 whole entry, looked up): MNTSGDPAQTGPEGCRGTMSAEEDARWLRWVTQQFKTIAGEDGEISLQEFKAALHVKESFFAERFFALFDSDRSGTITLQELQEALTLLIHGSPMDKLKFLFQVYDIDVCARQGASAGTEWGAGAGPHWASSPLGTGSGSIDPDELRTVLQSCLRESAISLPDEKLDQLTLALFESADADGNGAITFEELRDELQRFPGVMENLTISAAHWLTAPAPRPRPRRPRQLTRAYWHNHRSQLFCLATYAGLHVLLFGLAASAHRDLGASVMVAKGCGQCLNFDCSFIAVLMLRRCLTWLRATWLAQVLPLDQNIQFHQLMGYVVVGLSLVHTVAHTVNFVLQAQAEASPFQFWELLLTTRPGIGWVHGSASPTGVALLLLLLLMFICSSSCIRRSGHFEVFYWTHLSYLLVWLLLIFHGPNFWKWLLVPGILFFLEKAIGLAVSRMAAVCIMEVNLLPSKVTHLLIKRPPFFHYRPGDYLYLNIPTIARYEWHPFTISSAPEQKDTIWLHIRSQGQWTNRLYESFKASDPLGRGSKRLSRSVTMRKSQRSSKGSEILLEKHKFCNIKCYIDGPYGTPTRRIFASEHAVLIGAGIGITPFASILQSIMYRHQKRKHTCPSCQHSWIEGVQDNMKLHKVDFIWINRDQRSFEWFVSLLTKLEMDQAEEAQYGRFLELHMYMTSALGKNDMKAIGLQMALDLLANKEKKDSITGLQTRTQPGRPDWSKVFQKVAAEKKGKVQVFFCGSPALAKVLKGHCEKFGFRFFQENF
Compound,composite z-score [1],z-score [2],z-score [3],z-score [4],z-score [5],composite z-score [6],composite z-score [7],composite z-score (Torsin-1A (Homo sapiens) [8]),composite z-score (Torsin-1A (Homo sapiens) [9]),composite z-score [10],z-score [11],composite z-score [12],z-score [13],z-score [14],z-score [15],z-score [16],z-score [17],z-score [18],z-score [19],z-score [20]
CCCc1cc2c(n1Cc1ccco1)C(C)C1CN(C(=O)c3ccccc3)C(C)(C(=O)OC)C21 (stereo not given),0.326,-2.79 (inactive),0.666 (inactive),0.394 (inactive),0.718 (inactive),1,0.173,0.556,0.944,0.357,-2.11 (inactive),0.439,5.21 (inactive),0.63 (inactive),0.952 (inactive),0.495 (inactive),-0.11,-1.61 (inactive),-6.73 (inactive),-3.84
CCOC(=O)[C@H]1CC=C2C(=O)Oc3ccccc3[C@@H]21,-0.652,-1.22 (inactive),-0.473 (inactive),-0.228 (inactive),1.7 (inactive),-0.521,-0.0405,-2.41,-1.59,-0.528,-0.59 (inactive),-0.106,1.27 (inactive),0.804 (inactive),0.458 (inactive),0.708 (inactive),-0.395,0.00603 (inactive),-0.285 (inactive),-0.275
COC(=O)[C@H]1[C@@H](O)[C@@]2(O)c3c(OC)cc(OC)cc3O[C@@]2(c2ccc(OC)cc2)[C@@H]1c1ccccc1,0.226,-4.75 (inactive),-0.638 (inactive),1.82 (inactive),1.43 (inactive),0.442,0.0054,0.0165,0.295,0.683,0.662 (inactive),-0.19,0.253 (inactive),0.0987 (inactive),-0.15 (inactive),-0.219 (inactive),-1.37,0.0111 (inactive),-0.0152 (inactive),0.219
O=P(c1ccccc1)(c1ccccc1)N1CC2(CC2)CC(O)(c2ccccc2)C1 (stereo not given),0.323,-1.55 (inactive),0.525 (inactive),0.204 (inactive),-0.927 (inactive),0.386,0.309,-0.316,-0.276,-1.05,-1.16 (inactive),0.276,0.492 (inactive),0.585 (inactive),0.483 (inactive),0.741 (inactive),0.0869,-0.356 (inactive),-0.976 (inactive),-2.94
CC1N(P(=O)(c2ccccc2)c2ccccc2)CC(O)(c2ccccc2)CC12CC2 (stereo not given),-0.025 and -0.0606,-0.601 (inactive) and -2.65 (inactive),0.693 (inactive) and 0.00162 (inactive),0.0075 (inactive) and -0.179 (inactive),0.84 (inactive) and 0.498 (inactive),-0.586 and 0.107,-0.0589 and 0.475,-1.12 and -0.311,0.699 and 0.319,-0.649 and -1.4,-1.36 (inactive) and -1.82 (inactive),-0.103 and 0.607,0.232 (inactive) and 0.667 (inactive),-0.0745 (inactive),0.716 (inactive) and 0.248 (inactive),0.593 (inactive) and 0.642 (inactive),-0.259 and -0.209,-0.427 (inactive) and -1.04 (inactive),-1.52 (inactive) and -0.626 (inactive),-3.13 and -2.02
CN1CCC(c2ccc(CO)cc2)=CC1c1cccs1 (stereo not given),-0.113,-1.33 (inactive),0.196 (inactive),2.8 (inactive),0.158 (inactive),-0.511,-0.154,0.175,0.367,1.7,-0.0115 (inactive),-0.0111,5.23 (inactive),0.366 (inactive),0.377 (inactive),0.528 (inactive),-0.594,-0.822 (inactive),-1.01 (inactive),-1.21
COC(=O)[C@H]1[C@H](c2ccccc2)C(=O)[C@]2(O)c3ccccc3O[C@@]12c1ccccc1,0.129,-0.962 (inactive),-1.45 (inactive),-0.161 (inactive),-0.474 (inactive),0.287,-0.101,0.202,0.163,0.615,-0.474 (inactive),-0.0523,-0.446 (inactive),-0.657 (inactive),0.126 (inactive),-0.564 (inactive),1.55,-0.181 (inactive),-1.55 (inactive),-0.324
c1ccc(-c2cc3c(nc2-c2ccccc2)CCNC3)cc1,-0.2,-0.207 (inactive),0.346 (inactive),0.291 (inactive),-0.815 (inactive),0.0291,0.0228,0.175,-0.256,-0.193,-0.539 (inactive),-0.101,1.39 (inactive),0.179 (inactive),0.484 (inactive),0.248 (inactive),-0.597,1.18 (inactive),0.286 (inactive),-0.433
